SMILES strings stand for the structures. Results filed as inconclusive are left out. Activity calls are given as the source filed them. Calls follow the shape of the dose curve; as a rule, active = well fitted curve in the direction sought with a large enough effect; inconclusive = small, poorly fitted or top-dose-only effect, or effect the other way; inactive = flat fitted curve, though single readings scatter.

This test is described as follows: Total Fluorescence Confirmation Counterscreen for Inhibitors of the Interaction of Thyroid Hormone Receptor and Steroid Receptor Coregulator 2, Fluorescein Fluoroprobe. Particulars: TRbeta/SRC2-fluorescein mix, total fluorescence interference; series mostly up to 92.2 µM; total fluorescence change, positive = fluorescent: at the top concentration. The source says: NIH Molecular Libraries Probe Production Network [MLPCN] NIH Chemical Genomics Center [NCGC] MLPCN Grant: DK058080 Assay Provider: R. Kip Guy, St. Jude Children's Research Hospital NCGC Assay Overview: Thyroid receptor (TR) regulates many homeostatic processes including basal metabolism, cardiovascular function, body weight, and lipid trafficking. TR modulators are potential therapeutics for obesity and hyperlipidemias but current thyroid analogs have undesirable side effects, particularly cardiac stimulation. To identify inhibitors that specifically prevent the interaction of TR with the steroid receptor coregulator 2 (SRC2), a fluorescence polarization assay was screened (Arnold et al., 2006). This assay detects interaction of the ligand-binding domain of human TRbeta with a fluorescein labeled SRC2 peptide, corresponding to a 20 amino acid region of the nuclear receptor interaction domain. Total fluorescence (555 nm excitation and 632 nm emission) was measured to identify potential fluorescent and light absorbing compounds. Such compounds may be artifacts that interfere with the fluorescence polarization assay. This assay is a confirmation assay for AID 1479. Arnold, L. A.; Estebanez-Perpina, E.; Togashi, M.; Shelat, A.; Ocasio, C. A.; McReynolds, A. C.; Nguyen, P.; Baxter, J. D.; Fletterick, R. J.; Webb, P.; Guy, R. K. A high-throughput screening method to identify small molecule inhibitors of thyroid hormone receptor coactivator binding. Sci STKE 2006, p 13.
NCGC Assay Protocol Summary: For screening, 5 uL/well 0.6 uM TRbeta and 20 nM SRC2 Fluorescein in protein buffer (20mM Tris hydrochloride, 100mM NaCl, 10% glycerol, 1mM EDTA, 0.01% NP-40, 1mM DTT, 1uM T3 and 5% DMSO) was dispensed into black solid 1536-well plates (Grenier) using a solenoid-based dispenser. Following transfer of 23 nL compound or DMSO vehicle by a pin tool, the plates were centrifuged 15 s at 1000 RPM and incubated 5 hr at ambient temperature. The plates were read by an Envision (Perkin Elmer) to detect fluorescence polarization of SRC2 Fluorescein (480 nm excitation and 535 nm emission). Data were normalized to unbound (all components except TRbeta) and bound SRC2 Fluorescein controls. Total fluorescence (TF) was calculated as follows: TF = S + 2P where S and P are fluorescence readings in the parallel and perpendicular channels, respectively. In this assay, we provide % activity data for each concentration as well as potencies for the active compounds.
For orientation: Counterscreens check selectivity or assay interference.
On to `CCn1nc(-c2cccs2)nc2c(=O)n(C)c(=O)nc1-2`, for which the “total fluorescence change, positive = fluorescent” value (shortened to “total fluorescence change”) is 2.13% (inactive).
The same measure, in the same setting: with `CN1CC[C@@]2(C)c3cc(O)ccc3N(C)C2O1` (stereo not given in full) the figure was 9.37% [at 184 µM] (inactive).
Consider `O=C(O)CC1OCC=C2CN3CCC45C6=CC(=O)C(=O)C([N+](=O)[O-])=C6NC4C1C2CC35` (stereo not given), for which the molecule was classed as inactive.
Take `COP(=S)(OC)Oc1ccc([N+](=O)[O-])cc1`: the “total fluorescence change” value was 12.5% [at 184 µM] (inactive).
In the case of `Cc1[nH]n(-c2ccccc2)c(=O)c1C(c1ccc([N+](=O)[O-])cc1)c1c(C)[nH]n(-c2ccccc2)c1=O`, the “total fluorescence change” value is 6.9% (inactive).

The record behind these values is PubChem BioAssay AID1571 (National Center for Advancing Translational Sciences (NCATS), 2009).
